Bioassay records deposited in PubChem by The Scripps Research Institute Molecular Screening Center.
MOR-DOR ag = OPRM1-OPRD1 heterodimerization agonism; cells, luminescence; actives 0.3% (n = 340,000); AID 504326; activation, % at 9.3 µM; in the data active = activation above about 18%;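 also: 0% = vehicle-treated cells and 100% = reference agonist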
OPRM1-OPRD1 inv = mu-delta opioid heterodimer inverse agonism; inhibition, % at 9.3 µM; AID 504357; P35372+P41143; cell-based MOR-DOR heterodimer luminescence; actives 0.21% (n = 340,000); in the data active = inhibition above about 22%, passing the limit was not always enough;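 also: 0% = cells with DMSO and 100% = wells without cells with DMSO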
HTR5A inv ctr = HTR5A inverse agonism, opioid heterodimer counter-screen; HTR5A cell line, luminescence; inhibition, % at 9.3 µM; actives 0.083% (n = 340,000); AID 504634; in the data active = inhibition mostly above about 23%, no sharp cut-off; inactive = mostly below about 18%;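 also: 0% = cells with DMSO and 100% = no-cell wells with DMSO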
HTR5A ag = HTR5A agonism, opioid heterodimer counter-screen. P47898. HTR5A agonist assay, luminescence, cell-based. activation, % at 9.3 µM. actives 0.61% (n = 340,000). AID 504692; in the data active = activation mostly above about 9.5%, no sharp cut-off; inactive = mostly below about 7.6%;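 also: 0% = cells with vehicle only and 100% = reference agonist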
OPRM1-D1 inv cf = OPRM1-OPRD1 heterodimer inverse agonism, confirmation | cells expressing OPRM1/OPRD1 heterodimer, luminescence | AID 504900 | actives 20% (n = 580) | shares compounds with OPRM1-OPRD1 inv | inhibition, % at 9.3 µM; in the data active = inhibition above about 32%;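 also: 0% = cells with DMSO and 100% = wells lacking cells with DMSO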
HTR5A inv ctr2 = inverse agonist of human HTR5A in OPRM1-OPRD1 counter-screen. 580 tested, under 10 active. shares compounds with OPRM1-OPRD1 inv. HTR5A-expressing cells, luminescence, inverse agonism. inhibition, % at 9.3 µM; call rule not given here;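 also: 0% = cells with DMSO and 100% = no-cell wells with DMSO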
Numbers without * were called inactive; . = no result shown. Shown are actives, neighbours in structure and some others; about 1.1% of the full set was active somewhere.

SMILES	MOR-DOR ag	OPRM1-OPRD1 inv	HTR5A inv ctr	HTR5A ag	OPRM1-D1 inv cf	HTR5A inv ctr2
COc1ccc(NC(=S)Nc2nc(CC(=O)Nc3ccccc3OC)cs2)cc1	-7	36*	26	-1	-11	11
Cc1ccc(NC(=O)CS(=O)CC(=O)Nc2ccccc2-c2ccc(C)o2)cc1 (configuration not stated)	-6	35*	8	-3	3	3
O=C1Nc2ccccc2C1=NN1CCCCCC1	-7	38*	20	-5	26	-2
O=C(NN1CCOCC1)c1sc2cccc(F)c2c1Cl	-1	6	2	-1	.	.
COc1ccccc1C(=O)COC(=O)CSC(C)C(=O)Nc1cc(C)on1 (configuration not stated)	-4	19	7	-3	.	.
CCc1ccc2c(c1)C(=O)c1ccccc1C2=O	5	-39	-12	4	.	.
Cc1ccc(C)c(S(=O)(=O)N/N=C/c2ccc(N(C)C)cc2)c1	0	0	-9	3	.	.
Cc1ccc(N(C)C(=O)c2cc(S(=O)(=O)N3CCCC3)cn2C)cc1	-2	10	-18	6	.	.
COc1ccccc1NS(=O)(=O)c1cccc(C(=O)N(C)Cc2cccs2)c1	0	-3	4	1	.	.
CSc1nc(=S)n(-c2ccc([N+](=O)[O-])cc2)c(C)c1C(C)=O	-1	6	7	1	.	.
O=C(CSc1nnc(C2CC2)n1C1CC1)c1cc(F)ccc1F	1	-5	-39	13	.	.
O=C1c2ccccc2-c2nccnc21	-14	80*	39*	-5	87*	11
Cn1nnc(NC(=S)NC(=O)c2cccc3ccccc23)n1	-8	41*	5	-1	9	3
CCn1c(C)nc2cc(C(=O)N/N=C/c3ccc(O)cc3)ccc21	-1	4	2	8	.	.
O=C(CNc1ccccc1C(=O)O)c1ccccc1	-14	71*	16	-6	-24	1
O=C(/C=C/c1ccccc1)NNc1ccc(Cl)cc1	-6	31*	14	-5	11	-7
COc1ccccc1N1CCN(C(=O)c2noc(C)c2[N+](=O)[O-])CC1	-1	6	8	9	.	.
CC(C)(C)c1ccc(S(=O)(=O)/N=C2\C=C(NS(=O)(=O)c3ccccc3)C(=O)c3ccccc32)cc1	-6	32*	14	-6	-25	-79
COc1ccc2nc(NN=C(C)c3ccccn3)cc(C)c2c1	-8	39*	17	-4	-34	-91
CCOC(=O)C1CCN(S(=O)(=O)c2cn(C)c(C)n2)CC1	-6	30	3	-1	.	.
Cc1cc(C)c(N=C2C(=O)Nc3ccccc32)c(C)c1	-9	48*	19	-5	-37	-32
COc1ccc(S(=O)(=O)NNc2nc(C)cc(C)n2)cc1[N+](=O)[O-]	-8	46*	0	2	54*	2
c1cncc(-c2nnc(-c3cccnc3)nn2)c1	-15	86*	18	-7	-33	18
CC(=O)NC(c1ccc(Cl)cc1)c1c(O)ccc2ccc(O)cc12 (configuration not stated)	-7	33*	10	-4	-18	2
CNC(=S)N1N=C(c2ccc(C)cc2)CC1c1ccc(Cl)cc1 (configuration not stated)	8	-41	11	-4	.	.
COc1ccc2ncc(S(=O)(=O)c3ccccc3)c(N3CCN(c4ccccc4)CC3)c2c1	2	-8	33	8	.	.
O=S(=O)(Cc1ccccc1)N(O)c1ccccc1	-7	43*	6	-2	-11	0
CCOC(=O)N/N=C/c1cn(Cc2ccc(Cl)cc2)c2ccccc12	-1	7	-5	2	.	.
